Bioassay records (PubChem)
PLK1 PBD inh = blocks phosphopeptide binding to human PLK1 polo-box domain. P53350. Plk1 PBD binding of FITC phosphopeptide, fluorescence polarization. Potency, µM, hits mostly inhibitors. actives 2.8% (n = 360,000); also: series mostly up to about 57 µM; nearly all actives have a fitted effect of over 65% in size
Target sequence (P53350 whole entry, looked up, the tested form may be a part): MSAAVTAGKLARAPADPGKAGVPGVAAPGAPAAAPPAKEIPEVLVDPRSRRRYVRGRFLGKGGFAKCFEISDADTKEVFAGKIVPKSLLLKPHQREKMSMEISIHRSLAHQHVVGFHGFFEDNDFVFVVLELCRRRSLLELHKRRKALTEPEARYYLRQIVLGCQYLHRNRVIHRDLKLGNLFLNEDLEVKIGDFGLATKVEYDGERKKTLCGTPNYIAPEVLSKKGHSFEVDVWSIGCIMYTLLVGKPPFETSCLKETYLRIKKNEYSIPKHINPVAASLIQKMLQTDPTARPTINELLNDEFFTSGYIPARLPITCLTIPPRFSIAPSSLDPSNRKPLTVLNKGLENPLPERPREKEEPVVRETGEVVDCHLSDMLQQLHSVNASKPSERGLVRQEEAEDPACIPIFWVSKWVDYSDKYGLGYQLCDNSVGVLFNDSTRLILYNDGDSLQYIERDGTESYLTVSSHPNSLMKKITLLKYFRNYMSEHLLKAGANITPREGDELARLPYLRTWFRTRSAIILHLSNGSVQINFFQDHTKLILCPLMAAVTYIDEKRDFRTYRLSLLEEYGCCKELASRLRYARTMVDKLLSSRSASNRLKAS
mIDH1 inhibitor = blocks human mutant IDH1 R132H enzyme; IDH1-R132H enzyme, NADPH consumption, diaphorase/resazurin fluorescence; Potency, µM (doses to about 76.6 µM), actives largely listed as inhibitors; O75874; AID 602179; actives 0.093% (n = 390,000); also: nearly all actives have a fitted effect of over 65% in size
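IDH1-R132H (0.5 ug/mL dispensed) in pH 7.5 Tris buffer was preincubated 30 min with compound, then given a substrate mix of 0.016 mM NADPH and 2 mM alpha-KG for 80 min at room temperature; remaining NADPH was read by diaphorase/resazurin fluorescence.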
VDR inh = vitamin D3 receptor (human) inhibition; P11473; VDR-SRC2-3 peptide fluorescence polarization, 2 h; Potency, µM, actives largely listed as inhibitors; actives 0.93% (n = 400,000); AID 504847
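After 23 nl compound addition and a short centrifugation, plates sat for 2 hours at ambient temperature; polarization of fluorescence then indicated loss of VDR binding to peptide SRC2-3.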
TrxR1 substrate = substrates of rat thioredoxin reductase 1 | purified TrxR1 substrate turnover, NADPH consumption readout | Potency, µM (doses to about 114 µM) | actives 0.01% (n = 390,000) | AID 588456; also: nearly all actives have a fitted effect of over 50% in size
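Rat TrxR1, dispensed at 90 nM, was prereduced with 400 uM NADPH (final) for 5 min at ~22 deg C, then incubated with compound 15 min before 400 uM selenite. A first-read NADPH fluorescence drop versus no-compound background flagged substrates.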
Sfp PPTase inh = Sfp phosphopantetheinyl transferase inhibition; Q9F4F7; Biochemical Sfp PPTase activity, qHTS; Potency, µM, most hits filed as inhibitors; actives 3.5% (n = 310,000);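 also: the enzyme is Sfp with the accession as filed and its product quenches rhodamine fluorescence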
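Reaction rates are the 30-min fluorescence difference (ex 525, em 598 nm) in wells containing 15 nM Sfp, 5 uM rhodamine-CoA and 12.5 uM BHQ-2-YbbR at pH 7.6 with 10 mM MgCl2.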
rTrxR1 inhibitor = inhibitors of rat thioredoxin reductase 1 | recombinant rTrxR1, NADPH fluorescence consumption, selenite substrate | Potency, µM (highest dose often 114 µM), usual class: inhibitors | AID 588453 | actives 1% (n = 390,000) | O89049; also: nearly all actives have a fitted effect of over 65% in size
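Rat TrxR1 (90 nM in the dispensed reagent) was pre-reduced with 400 uM NADPH for 5 min at room temperature, then incubated with compound for 15 min. After 400 uM selenite was added, NADPH fluorescence (Ex 340/Em 450 nm) was followed for 8 min.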
Each line names hits and unclear results; the compound was inactive in the other large screens. Compounds with a hit are over-represented: about 5.2% of the library has one in this group of screens. Calls follow the shape of the dose curve; as a rule, active = well fitted curve in the direction sought with a large enough effect; inconclusive = small, poorly fitted or top-dose-only effect, or another doubt; inactive = no such curve, though single readings can be large; an effect the other way counts as inactive or inconclusive.

CCCCN(C)CCCNC(=O)C1CCC(CNS(=O)(=O)c2c(C)cc(C)cc2C)CC1 (stereo not drawn)	PLK1 PBD inh 21µM, VDR inh inconclusive
COC(=O)N1C2CC3(C)C=C(C)OC1(C)C3c1ccccc12 (stereo not drawn)	none (no result: PLK1 PBD inh, mIDH1 inhibitor, VDR inh, TrxR1 substrate, rTrxR1 inhibitor)
CNc1ccccc1C(C)(C)c1cc(C)[nH]n1	PLK1 PBD inh 8.4µM, VDR inh inconclusive
O=Cc1cn(CC(=O)N2CCCc3ccccc32)c2ccccc12	PLK1 PBD inh 2.7µM
COc1cc2c(cc1OC)C(CSc1ccccc1C(=O)O)=NC(C)(C)C2	none
Cc1ccc(NC(=O)c2c(C)nn(-c3ccccc3)c2Cl)cc1	PLK1 PBD inh 27µM
CCOc1ccc(C2Nc3cccc4cccc(c34)N2)cc1OC	rTrxR1 inhibitor 28.2µM
COc1ccc(/C=N/n2cnc3c(sc(=S)n3-c3ccccc3)c2=O)cc1	none
COc1ccccc1CCNC(=O)C(=O)NCC(c1ccco1)S(=O)(=O)c1ccccc1 (stereo not drawn)	none (no result: PLK1 PBD inh, Sfp PPTase inh)
Cc1nnc(SCC(=O)Nc2ccccc2)c2ccccc12	none
C/C=C\C=C/C(=O)Nc1cccc(C2=NOC3(C2)C[C@@H](C(N)=O)N(C(=O)c2ccccc2)C3)c1 (stereo partly drawn)	Sfp PPTase inh 11.2µM (no result: PLK1 PBD inh, mIDH1 inhibitor, VDR inh, TrxR1 substrate, rTrxR1 inhibitor)
CCN(CC)CCNC(=O)c1ccc(Cl)c(S(=O)(=O)Nc2ccccc2OC)c1	PLK1 PBD inh 24µM
CC(C)(C)c1ccc(C[C@H](C(=O)O)N2C(=O)c3ccc(C(=O)O)cc3C2=O)cc1	none (no result: PLK1 PBD inh, mIDH1 inhibitor, VDR inh, TrxR1 substrate, rTrxR1 inhibitor)
Cc1c(CC(=O)NCCc2ccccc2F)c(=O)oc2cc(O)c(Cl)cc12	rTrxR1 inhibitor 71µM (no result: PLK1 PBD inh, Sfp PPTase inh)
CCS(=O)(=O)c1nc(S(=O)(=O)c2ccc(C)cc2)c(N2CCN(C)CC2)s1	VDR inh inconclusive
COc1cc(OC)c(/C=C/c2ccc3ccccc3[n+]2[O-])c(OC)c1	none (no result: PLK1 PBD inh, mIDH1 inhibitor, VDR inh, Sfp PPTase inh)
CCCN1C(=O)S/C(=C\c2ccc(N3CCOCC3)cc2C)C1=O	none (no result: PLK1 PBD inh, mIDH1 inhibitor, VDR inh, TrxR1 substrate, rTrxR1 inhibitor)
O=c1oc2ccccc2c(N2CCCCC2)c1CN1CCCCC1	rTrxR1 inhibitor 25µM
CC(=O)c1cnc2c(-c3ccc(Cl)cc3)cnn2c1C	PLK1 PBD inh 30µM
NS(=O)(=O)c1ccc(CNC(=S)Nc2ccc(F)c(Cl)c2)cc1	none
COc1ccc(C2/C=C\CN(CC(C)C)C(C)C(=O)N2Cc2ccc(F)cc2)cc1 (stereo not drawn)	none (no result: PLK1 PBD inh, mIDH1 inhibitor)
CC(=O)NNc1nc(-c2ccc(NC(C)=O)cc2)cs1	PLK1 PBD inh inconclusive, Sfp PPTase inh 50µM
Cc1csc(NC(=O)CSc2nc3sc(C)c(C)c3c(=O)[nH]2)n1	PLK1 PBD inh 2.38µM, VDR inh inconclusive, Sfp PPTase inh 20µM
NS(=O)(=O)c1ccc(NC(=O)/C=C/c2ccco2)cc1	PLK1 PBD inh inconclusive, Sfp PPTase inh 20µM, rTrxR1 inhibitor 18µM
CCc1cccc(C)c1NC(=O)Cn1ccn(-c2ccc(F)cc2)c(=O)c1=O	none (no result: PLK1 PBD inh, Sfp PPTase inh)
COc1ccc(/C(=N/Nc2ncnc3ccccc23)C(=O)O)cc1	Sfp PPTase inh 63µM
Cc1ccc(NC(=O)C2CCN(c3ncccn3)CC2)cc1F	none (no result: PLK1 PBD inh, Sfp PPTase inh)
Cc1ccccc1NC(=O)CC1SC(=O)N(c2ccccc2)C1=O (stereo not drawn)	PLK1 PBD inh 11µM, Sfp PPTase inh inconclusive, rTrxR1 inhibitor inconclusive
O=C(CCl)Nc1cc(SCC(O)CO)cc([N+](=O)[O-])c1 (stereo not drawn)	PLK1 PBD inh inconclusive, Sfp PPTase inh 71µM, rTrxR1 inhibitor 5.6µM
CN(C)C(=O)CSc1nc2cc(S(=O)(=O)N3CCOCC3)ccc2o1	PLK1 PBD inh 21µM, VDR inh inconclusive (no result: Sfp PPTase inh)
